In the supplement of paper PMC13380429 one finds morphology score and SARS-CoV-2 infection rate data, which are given here for 30 compounds.

The test system of assay [1] is Vero E6 infected with SARS-CoV-2. Briefly: morphology score (similarity to uninfected cells); higher = more like uninfected cells. Particulars: 24 h.
For assay [2] the test system is unchanged. Briefly: SARS-CoV-2 infection rate relative to infected DMSO; higher = more infection, active = 60 or less. As to conditions: 24 h.

In assay [1], `CN[C@@H]1[C@@H](O[C@H]2O[C@H](CO)[C@@H](N)[C@H](O)[C@H]2O)O[C@H]2C[C@@H](N)[C@@H](O[C@H]3[C@H](O)[C@@H](O)[C@H](N)C[C@@H]3N)O[C@@H]2[C@@H]1O` [apramycin] (10 µM) registered a morphology score of 0.0655. Also, in assay [2], the SARS-CoV-2 infection rate is 98% (inactive).
The compound `C#Cc1cccc(Nc2ncnc3cc(OCCOC)c(OCCOC)cc23)c1` [erlotinib] (10 µM) returned a morphology score in assay [1] of -0.159. The SARS-CoV-2 infection rate in assay [2] was 116% (inactive).
The corresponding values for `COC1CCN(C(=O)c2cc(Cc3n[nH]c(=O)c4ccccc34)ccc2F)CC1` (10 µM) are 0.118 and 103% (inactive).
Consider `O=C(c1ccccc1)c1ccc2n1CCC2C(=O)O` (stereo not given) [ketorolac] (10 µM), for which the morphology score in assay [1] was determined as 0.000781. For the same compound, the SARS-CoV-2 infection rate in assay [2] was 107% (inactive).
As for `N#CCC(=O)c1ccccc1` (10 µM), in assay [1], the morphology score is 0.0172. Further, the SARS-CoV-2 infection rate in assay [2] was 112% (inactive).
The corresponding values for `NC(=O)N1c2ccccc2CC(O)c2ccccc21` (stereo not given) [licarbazepine] (10 µM) are 0.188 and 97% (inactive).
Regarding `O=c1[nH]c(=O)n([C@H]2C[C@H](O)[C@@H](CO)O2)cc1C(F)(F)F` [trifluridine] (0.833333 µM), the morphology score in assay [1] is 0.175. In addition, the SARS-CoV-2 infection rate in assay [2] is 101% (inactive).
The compound `CC(=O)[C@]1(O)Cc2c(O)c3c(c(O)c2[C@@H](O[C@H]2C[C@H](N)[C@H](O)[C@H](C)O2)C1)C(=O)c1ccccc1C3=O` [idarubicin] (0.833333 µM) registered a morphology score in assay [1] of -0.15. Besides, in assay [2], the SARS-CoV-2 infection rate is 106% (inactive).
The compound `CCN(CC)CC#CCOC(=O)C(O)(c1ccccc1)C1CCCCC1` (stereo not given) [oxybutynin] (10 µM) registered a morphology score in assay [1] of 0.299. For the same compound, the SARS-CoV-2 infection rate in assay [2] is 98% (inactive).
The corresponding values for `O=c1ccc2cc3ccoc3cc2o1` [psoralen] (10 µM) are -0.0337 and 108% (inactive).
`Cc1cc(CC(C)CC(C)(C)C)n(O)c(=O)c1` (stereo not given) [piroctone-olamine] (10 µM) yielded a morphology score in assay [1] of 0.406. Moreover, in assay [2], the SARS-CoV-2 infection rate was 88% (inactive).
The compound `CCNC(=O)NS(=O)(=O)c1sc(CC(C)C)cc1-c1ccc(Cn2c(-c3ccccc3)nc(OC)c2C=O)cc1` (10 µM) returned a morphology score in assay [1] of 0.159. In assay [2], the SARS-CoV-2 infection rate is 97% (inactive).
In assay [1], `O=C(O)c1cc(/N=N/c2ccc(S(=O)(=O)Nc3ccccn3)cc2)ccc1O` [sulfasalazine] (10 µM) registered a morphology score of 0.0447. Further, the SARS-CoV-2 infection rate in assay [2] is 105% (inactive).
In turn, `O=C1CN2Cc3c(ccc(Cl)c3Cl)N=C2N1` [anagrelide] (10 µM) registered a morphology score in assay [1] of 0.142. Further, in assay [2], the SARS-CoV-2 infection rate was 112% (inactive).
In turn, `N[C@H](C(=O)O)c1ccc(O)cc1` [oxfenicine] (10 µM) registered a morphology score in assay [1] of 0.246. Moreover, the SARS-CoV-2 infection rate in assay [2] is 103% (inactive).
`N#CCC1(n2cc(-c3ncnc4[nH]ccc34)cn2)CN(C2CCN(C(=O)c3ccnc(C(F)(F)F)c3F)CC2)C1` [itacitinib] (10 µM) had a morphology score in assay [1] of 0.22. Moreover, the SARS-CoV-2 infection rate in assay [2] is 97.5% (inactive).
For `N[C@@H](C(=O)N[C@@H]1C(=O)N2C(C(=O)O)=C(Cl)CS[C@H]12)c1ccccc1` [cefaclor] (10 µM), in that order: 0.0453 and 104% (inactive).
As for `CN(C)C(=O)c1cc2cnc(Nc3ccc(N4CCNCC4)cn3)nc2n1C1CCCC1` [ribociclib] (10 µM), the morphology score in assay [1] came to 0.244. Besides, the SARS-CoV-2 infection rate in assay [2] was 113% (inactive).
For `COc1cc(OC2CCN(C)CC2)ccc1Nc1ncc2c(n1)n(C1CCCC1)c(=O)n2C` (0.833333 µM), in that order: 0.126 and 98% (inactive).
For `O=C1c2c(O)cccc2Cc2cccc(O)c21` [anthralin] (10 µM), the morphology score in assay [1] is -0.0665. Further, the SARS-CoV-2 infection rate in assay [2] is 94% (inactive).
In the case of `CC(CN1c2ccccc2Sc2ccccc21)N(C)C` (stereo not given) [promethazine] (10 µM), the morphology score in assay [1] stood at 0.528. Also, the SARS-CoV-2 infection rate in assay [2] is 67.5% (inactive).
Compound `COc1cc2c(NC3CCN(C)CC3)nc(N3CCCN(C)CC3)nc2cc1OCCOCCN(C)C` (10 µM) yielded a morphology score in assay [1] of 0.108. In addition, in assay [2], the SARS-CoV-2 infection rate was 110% (inactive).
Compound `COc1ccc(CN2CCN(C(c3ccc(F)cc3)c3ccc(F)cc3)CC2)c(OC)c1OC` [lomerizine] (10 µM) returned a morphology score in assay [1] of 0.0043. In assay [2], the SARS-CoV-2 infection rate was 108% (inactive).
With `CC[C@@H](C)N(C)C(=O)c1cc2ccccc2c(-c2ccccc2Cl)n1` (10 µM), in assay [1], the morphology score was -0.122. In addition, in assay [2], the SARS-CoV-2 infection rate is 111% (inactive).
The corresponding values for `CNC(=O)c1cc(Oc2ccc(NC(=O)Nc3cc(C(C)(C)C)nn3-c3ccc4ncccc4c3)c(F)c2)ccn1` [rebastinib] (0.833333 µM) are 0.567 and 106% (inactive).
`COc1ccc(-c2cc(C(F)F)nn2-c2ccc(S(N)(=O)=O)cc2)cc1F` [deracoxib] (10 µM) gave a morphology score in assay [1] of 0.112. Moreover, in assay [2], the SARS-CoV-2 infection rate was 112% (inactive).
In turn, `C[C@@H](NCc1cc(Br)cc2nc(O)c(O)nc12)P(=O)(O)O` (10 µM) displayed a morphology score in assay [1] of 0.0389. Further, the SARS-CoV-2 infection rate in assay [2] was 101% (inactive).
In assay [1], `CC1(C)CC(Oc2ccc(-c3ccc(-c4cn[nH]c4)cc3O)nn2)CC(C)(C)N1` (10 µM) came in with a morphology score of -0.373. The SARS-CoV-2 infection rate in assay [2] is 120% (inactive).
For `O=C(c1ccc(Cl)o1)N1CC2CNCC2C1` (stereo not given) (10 µM), in that order: 0.187 and 105% (inactive).
Compound `COc1ccc(-c2sc(NC(=O)C(C)(C)C)nc2C)cc1S(=O)(=O)Nc1ccc(O)cc1` [PI4KIII-beta-inhibitor-1] (10 µM) yielded a morphology score in assay [1] of 0.325. Also, the SARS-CoV-2 infection rate in assay [2] is 66% (inactive).
